Common to all, as to set-up: scale not given: direction of the effect not stated beside the values
Test [1] concerns the target Protein translocase subunit SecA (Escherichia coli (strain K12)) (UniProt P10408). The test is described as follows: Assay to Identify E. coli SecA ATPase Inhibitors. The class given is functional. The settings on record: 30 µM.
Test [2] addresses T1, Ubiquitin-activating enzyme e1, putative (Leishmania donovani (strain BPK282A1)) (UniProt E9BSI1).
T1 sequence (whole entry): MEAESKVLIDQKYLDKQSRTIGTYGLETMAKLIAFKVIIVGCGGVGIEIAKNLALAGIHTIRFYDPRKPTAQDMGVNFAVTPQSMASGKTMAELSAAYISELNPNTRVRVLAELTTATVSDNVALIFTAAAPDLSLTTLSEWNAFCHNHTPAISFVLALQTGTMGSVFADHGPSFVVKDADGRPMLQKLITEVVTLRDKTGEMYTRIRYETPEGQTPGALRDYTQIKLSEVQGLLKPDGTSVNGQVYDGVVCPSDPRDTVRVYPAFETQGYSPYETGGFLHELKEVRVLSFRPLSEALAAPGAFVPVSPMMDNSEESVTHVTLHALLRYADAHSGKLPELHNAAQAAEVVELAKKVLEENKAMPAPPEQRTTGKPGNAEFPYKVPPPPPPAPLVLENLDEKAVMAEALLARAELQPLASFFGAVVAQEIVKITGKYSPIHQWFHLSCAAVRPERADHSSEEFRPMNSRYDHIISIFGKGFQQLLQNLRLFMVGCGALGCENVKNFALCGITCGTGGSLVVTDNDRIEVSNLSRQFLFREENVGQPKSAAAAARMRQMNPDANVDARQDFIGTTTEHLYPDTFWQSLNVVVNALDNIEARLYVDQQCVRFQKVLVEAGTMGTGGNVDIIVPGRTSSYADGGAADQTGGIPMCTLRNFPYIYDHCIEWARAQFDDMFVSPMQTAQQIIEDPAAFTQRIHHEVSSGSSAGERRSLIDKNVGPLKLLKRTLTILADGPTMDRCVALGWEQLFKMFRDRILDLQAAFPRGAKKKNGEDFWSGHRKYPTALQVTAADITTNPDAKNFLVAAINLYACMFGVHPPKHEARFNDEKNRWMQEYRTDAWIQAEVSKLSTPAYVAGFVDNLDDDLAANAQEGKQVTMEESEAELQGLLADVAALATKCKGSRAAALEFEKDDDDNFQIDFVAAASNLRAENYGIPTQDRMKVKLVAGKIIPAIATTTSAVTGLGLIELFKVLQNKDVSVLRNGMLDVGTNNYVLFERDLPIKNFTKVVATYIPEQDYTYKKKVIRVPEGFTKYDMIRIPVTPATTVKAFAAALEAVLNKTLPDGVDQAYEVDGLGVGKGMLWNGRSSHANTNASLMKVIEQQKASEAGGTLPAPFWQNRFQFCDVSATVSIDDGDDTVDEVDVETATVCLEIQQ
The test is described as follows: Leishmania donovani Ubiquitin Activating Enzyme (LdE1). The class given is functional. The note with it: 30 µM.

The target of test [3] is AMP-activated protein kinase, AMPK (Homo sapiens) (UniProt P54646+O43741+P54619+Q9UGJ0+Q9Y478+Q13131+Q9UGI9). The test is described as follows: AMP-dependent Kinase enzyme assay. An in vitro enzyme assay that detects ADP turnover that is directly proportional to AMPK activity. This uses naive AMPK that is activated during the assay with MK-8722. The class given is functional. The note with it: 30 µM.

The target in test [4] is Sialic acid-binding Ig-like lectin 9 (Homo sapiens) (UniProt Q9Y336). Briefly: Hs-Siglec9 ALPHAscreen SOP 20170721. The settings on record: 10 µM. For orientation: Bead proximity is the source of the signal in Alpha formats.
Sequence of Sialic acid-binding Ig-like lectin 9 (Homo sapiens) (Q9Y336 whole entry): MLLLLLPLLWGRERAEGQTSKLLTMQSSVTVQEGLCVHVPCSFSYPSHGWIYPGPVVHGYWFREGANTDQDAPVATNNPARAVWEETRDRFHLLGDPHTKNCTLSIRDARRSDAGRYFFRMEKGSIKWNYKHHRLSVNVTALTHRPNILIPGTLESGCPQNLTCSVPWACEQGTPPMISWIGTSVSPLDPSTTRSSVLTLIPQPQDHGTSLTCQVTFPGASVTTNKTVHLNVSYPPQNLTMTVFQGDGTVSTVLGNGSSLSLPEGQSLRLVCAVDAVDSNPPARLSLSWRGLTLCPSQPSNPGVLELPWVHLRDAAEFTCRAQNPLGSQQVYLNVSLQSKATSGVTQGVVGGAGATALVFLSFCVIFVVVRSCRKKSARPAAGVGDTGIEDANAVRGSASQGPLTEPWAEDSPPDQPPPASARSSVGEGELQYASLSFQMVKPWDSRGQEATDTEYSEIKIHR
The next test has as its system Trypanosoma cruzi. Briefly: Trypanosoma cruzi phosphomannomutase and mannose-1-phosphate guanylyltransferase assay. The class given is functional. The settings on record: 10 µM.
Test [5] deals with T2, Arginase-2, mitochondrial (Homo sapiens) (UniProt P78540).
T2 sequence (whole entry): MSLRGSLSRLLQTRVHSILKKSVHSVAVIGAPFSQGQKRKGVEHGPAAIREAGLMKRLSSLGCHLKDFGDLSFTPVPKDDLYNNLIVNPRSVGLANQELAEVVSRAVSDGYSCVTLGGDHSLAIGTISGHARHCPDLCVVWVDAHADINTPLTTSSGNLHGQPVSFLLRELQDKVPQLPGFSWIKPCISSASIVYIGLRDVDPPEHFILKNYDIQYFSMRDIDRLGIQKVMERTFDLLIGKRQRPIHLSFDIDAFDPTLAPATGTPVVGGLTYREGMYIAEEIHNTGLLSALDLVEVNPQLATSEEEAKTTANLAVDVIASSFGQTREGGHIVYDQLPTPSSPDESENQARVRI
Briefly: in vitro enzyme assay to detect the production of urea directly proportional to the activity of Arginase II. Note: in the data most compounds retested in dose-response had high values. The class given is functional. The settings on record: 33.3 µM.

In test [6] the target is T3, Proteasome subunit beta (Trypanosoma cruzi) (UniProt O96673).
T3 sequence (whole entry): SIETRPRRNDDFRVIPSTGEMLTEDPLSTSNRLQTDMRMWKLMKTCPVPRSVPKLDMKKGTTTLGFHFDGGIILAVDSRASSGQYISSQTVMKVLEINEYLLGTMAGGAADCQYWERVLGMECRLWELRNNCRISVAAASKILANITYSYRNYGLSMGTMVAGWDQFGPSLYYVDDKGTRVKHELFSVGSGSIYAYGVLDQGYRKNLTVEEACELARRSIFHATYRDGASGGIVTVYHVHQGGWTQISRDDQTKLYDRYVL
The test is described as follows: Trypanosoma cruzi proteasome chymotrypsin-like activity (TcProtChymo) assay. Note: in the data most compounds retested in dose-response had high values. The class given is functional. The settings on record: 9.37 µM.

For a further test, the species on record is Homo sapiens. The test is described as follows: To identify inhibition of the IFN signalling (Jak-Stat) pathway via expression of an eGFP reporter gene under the control of an IFN-stimulated response element (ISRE) containing MxA promoter. The class given is functional. The settings on record: 30 µM.
Test [7] addresses T4, Tyrosyl-tRNA synthetase, putative (Trypanosoma cruzi (strain CL Brener)) (UniProt Q4DSP6).
T4 sequence (whole entry): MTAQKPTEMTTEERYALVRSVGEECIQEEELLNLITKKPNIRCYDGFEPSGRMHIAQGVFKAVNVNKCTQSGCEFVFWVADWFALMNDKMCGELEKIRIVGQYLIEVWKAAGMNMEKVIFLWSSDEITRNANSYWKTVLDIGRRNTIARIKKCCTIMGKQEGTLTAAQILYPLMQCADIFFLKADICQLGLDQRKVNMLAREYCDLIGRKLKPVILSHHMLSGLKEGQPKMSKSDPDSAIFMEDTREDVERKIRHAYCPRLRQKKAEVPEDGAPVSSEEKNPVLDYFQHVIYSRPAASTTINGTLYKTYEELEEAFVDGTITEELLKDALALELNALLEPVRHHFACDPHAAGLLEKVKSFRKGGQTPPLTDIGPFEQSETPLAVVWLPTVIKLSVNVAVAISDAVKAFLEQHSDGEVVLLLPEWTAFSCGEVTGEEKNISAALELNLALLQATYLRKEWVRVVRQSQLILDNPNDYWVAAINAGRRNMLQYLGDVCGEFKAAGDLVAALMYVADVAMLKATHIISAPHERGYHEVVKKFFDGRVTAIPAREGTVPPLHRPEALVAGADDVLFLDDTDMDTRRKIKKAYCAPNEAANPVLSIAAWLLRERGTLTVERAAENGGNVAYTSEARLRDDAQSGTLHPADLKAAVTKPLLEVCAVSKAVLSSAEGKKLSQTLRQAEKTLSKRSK
Briefly: Trypanosoma cruzi tyrosyl tRNA synthetase (TcYRS) _High Tyrosine SOP. Note: in the data most compounds retested in dose-response had high values. The class given is functional. The note with it: 30 µM.

The target of test [8] is T4, Tyrosyl-tRNA synthetase, putative (Trypanosoma cruzi (strain CL Brener)). The test is described as follows: Trypanosoma cruzi tyrosyl tRNA synthetase (TcYRS) SOP. The class given is functional. The settings on record: 30 µM.
Test [9] has as its target Chromo domain-containing protein 1 (Saccharomyces cerevisiae (strain ATCC 204508 / S288c) (Baker's yeast)) (UniProt P32657). The test is described as follows: ScCHD-1 Enzyme Inhibition Assay. Note: in the data most compounds retested in dose-response had high values. The class given is functional. The note with it: 30 µM.

For some of these results: Entries with a potency or affinity are not part of this list.

Sequence of Chromo domain-containing protein 1 (Saccharomyces cerevisiae (strain ATCC 204508 / S288c) (Baker's yeast)) (P32657 whole entry, the tested form may be a part): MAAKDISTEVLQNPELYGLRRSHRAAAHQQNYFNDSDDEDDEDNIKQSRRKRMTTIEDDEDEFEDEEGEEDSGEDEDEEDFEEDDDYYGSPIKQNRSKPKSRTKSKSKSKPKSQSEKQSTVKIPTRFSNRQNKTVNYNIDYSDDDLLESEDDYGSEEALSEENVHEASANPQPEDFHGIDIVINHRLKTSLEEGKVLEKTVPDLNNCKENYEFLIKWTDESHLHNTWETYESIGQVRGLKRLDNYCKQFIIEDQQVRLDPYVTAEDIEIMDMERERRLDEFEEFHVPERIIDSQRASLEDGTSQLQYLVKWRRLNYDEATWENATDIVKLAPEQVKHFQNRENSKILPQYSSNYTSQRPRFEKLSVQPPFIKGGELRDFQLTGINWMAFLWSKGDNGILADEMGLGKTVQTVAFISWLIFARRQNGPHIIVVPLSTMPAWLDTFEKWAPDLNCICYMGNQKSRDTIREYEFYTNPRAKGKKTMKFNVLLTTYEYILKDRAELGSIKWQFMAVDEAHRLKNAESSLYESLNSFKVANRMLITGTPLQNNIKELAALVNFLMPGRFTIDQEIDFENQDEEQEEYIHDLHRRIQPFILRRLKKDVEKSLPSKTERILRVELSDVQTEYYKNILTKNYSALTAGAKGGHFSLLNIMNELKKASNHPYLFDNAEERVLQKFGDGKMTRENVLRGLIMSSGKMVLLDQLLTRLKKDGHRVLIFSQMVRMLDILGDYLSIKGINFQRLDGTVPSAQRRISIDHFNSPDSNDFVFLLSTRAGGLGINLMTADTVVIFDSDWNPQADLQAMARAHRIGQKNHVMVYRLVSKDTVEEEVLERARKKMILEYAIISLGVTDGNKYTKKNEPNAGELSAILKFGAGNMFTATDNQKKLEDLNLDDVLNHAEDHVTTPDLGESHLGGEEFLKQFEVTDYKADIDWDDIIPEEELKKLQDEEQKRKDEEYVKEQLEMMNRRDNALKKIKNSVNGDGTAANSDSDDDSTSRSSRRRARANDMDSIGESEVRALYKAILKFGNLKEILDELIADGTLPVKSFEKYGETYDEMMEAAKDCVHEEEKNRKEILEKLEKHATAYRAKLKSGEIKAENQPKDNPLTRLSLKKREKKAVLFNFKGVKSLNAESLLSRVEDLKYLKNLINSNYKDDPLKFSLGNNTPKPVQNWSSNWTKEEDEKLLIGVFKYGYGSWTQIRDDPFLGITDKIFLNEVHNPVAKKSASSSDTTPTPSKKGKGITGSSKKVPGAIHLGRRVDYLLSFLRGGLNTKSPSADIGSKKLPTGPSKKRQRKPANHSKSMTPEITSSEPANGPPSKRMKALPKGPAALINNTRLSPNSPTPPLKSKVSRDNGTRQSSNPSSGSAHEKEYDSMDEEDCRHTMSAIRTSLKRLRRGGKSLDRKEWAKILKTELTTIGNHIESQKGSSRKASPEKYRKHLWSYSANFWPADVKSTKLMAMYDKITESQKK
Sequence of Protein translocase subunit SecA (Escherichia coli (strain K12)) (P10408 whole entry): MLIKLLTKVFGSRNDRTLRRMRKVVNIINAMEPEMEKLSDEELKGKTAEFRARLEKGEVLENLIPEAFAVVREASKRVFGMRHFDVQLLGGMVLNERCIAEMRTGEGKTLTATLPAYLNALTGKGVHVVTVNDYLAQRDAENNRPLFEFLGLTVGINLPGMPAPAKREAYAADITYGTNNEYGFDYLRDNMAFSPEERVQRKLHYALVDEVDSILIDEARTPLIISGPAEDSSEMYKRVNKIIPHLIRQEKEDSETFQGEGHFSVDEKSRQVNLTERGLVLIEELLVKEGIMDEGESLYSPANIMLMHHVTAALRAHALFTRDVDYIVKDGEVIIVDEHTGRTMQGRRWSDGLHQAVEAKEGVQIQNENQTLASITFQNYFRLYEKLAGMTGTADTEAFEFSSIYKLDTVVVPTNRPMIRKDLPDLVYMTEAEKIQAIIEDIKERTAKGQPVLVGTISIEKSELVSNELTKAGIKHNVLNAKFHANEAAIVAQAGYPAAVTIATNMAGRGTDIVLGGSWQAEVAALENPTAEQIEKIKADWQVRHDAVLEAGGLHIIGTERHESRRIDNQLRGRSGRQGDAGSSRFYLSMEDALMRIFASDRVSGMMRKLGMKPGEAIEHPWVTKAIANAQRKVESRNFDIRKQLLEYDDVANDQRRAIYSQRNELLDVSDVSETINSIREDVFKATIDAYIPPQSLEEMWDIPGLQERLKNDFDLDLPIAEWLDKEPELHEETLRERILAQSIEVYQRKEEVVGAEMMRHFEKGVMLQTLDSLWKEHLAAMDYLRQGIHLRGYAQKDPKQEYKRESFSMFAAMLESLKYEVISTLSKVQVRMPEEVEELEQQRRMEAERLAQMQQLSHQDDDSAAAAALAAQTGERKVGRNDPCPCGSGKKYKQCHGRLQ

With `CCS(=O)(=O)N1CCC(c2nnc(Cn3cccn3)n2C2CC2)CC1`, the Percent Effect is -4.32% in test [1]; 1.39% in [2]; -35.4% in [3]; -1% in [4]; 2.23% with Trypanosoma cruzi; 3.97% in test [5]. For the same compound, the Percent Effect in test [6] was 2.1%; in the test filed under Homo sapiens it was -11.4%; in [7] it was 2.1%; in [8] it was 7.69%; in test [9], -2.3%.
In the case of `Cc1ccccc1CN1CCC2(COCc3cnc(N(C)C)nc32)C1` (stereo unspecified), the Percent Effect in test [1] is -1.75%; in test [2], 2.74%; in [3], -2.35%; in [4] it was 15.2%; in the test on Trypanosoma cruzi, 8.73%; in test [5] it was -2%. Further, the Percent Effect was 8.65% in test [6]; 19.6% in the test filed under Homo sapiens; 9.38% in test [7]; 13.6% in test [8]; -2.3% in test [9].
For the compound `CC(O)CN1CCC(CNCc2ccc(S(C)(=O)=O)cc2)CC1` (stereo unspecified), the Percent Effect in [1] is -2%; in [2], 19.2%; in test [3], -8.77%; in test [4], 13.4%; in the test with Trypanosoma cruzi it was 2.15%; in test [5], 8.64%. For the same compound, the Percent Effect in test [6] is 24.5%; in the test filed under Homo sapiens, 5.76%; in test [7], 4.3%; in test [8], 15%; in [9], -7.9%.
`O=C(NCCCn1cccn1)N1CCCC1c1ccncc1` (stereo unspecified): the Percent Effect in [1] is -5.24%; in test [2], 2.67%; in test [3], -0.283%; in test [4] it was 0.781%; with Trypanosoma cruzi, -6.13%; in test [5], -1.56%. The Percent Effect was 15.3% in test [6]; 25.4% in the test filed under Homo sapiens; 0.546% in [7]; 1.24% in test [8]; -6.79% in test [9].
On to `O=C(CCC1CCCC1)NCCn1nc(C2CCNC2)c2cccnc21` (stereo unspecified), for which the Percent Effect was -0.0662% in test [1]; 0% in [2]; 8.6% in test [3]; 2.58% in test [4]; 4.53% in the test on Trypanosoma cruzi; -0.699% in test [5]. In addition, the Percent Effect in [6] is 3.26%; in the test filed under Homo sapiens it was -34.5%; in test [7], 3.19%; in [8] it was 6.41%; in test [9], -1.12%.
As for `CCn1ccnc1CN1CCN(C(C)C(=O)NC2CCCCC2)CC1` (stereo unspecified), the Percent Effect was -6.02% in [1]; 5.26% in test [2]; -1.96% in [3]; -3.82% in test [4]; -7.71% with Trypanosoma cruzi; 0.766% in [5]. Also, the Percent Effect in test [6] is 5.68%; in the test filed under Homo sapiens, 24.7%; in [7] it was -3.43%; in test [8] it was -4.88%; in [9] it was 5.81%.
In the case of `Cc1ccoc1C(=O)N1C[C@@H]2[C@@H](C1)OCC(=O)N2Cc1cccnc1`, the Percent Effect in test [1] was -4.32%; in test [2], -15.6%; in test [3], -0.37%; in test [4], 0.332%; in the test with Trypanosoma cruzi, -2.86%; in test [5], 3.23%. Further, the Percent Effect in test [6] is 2.96%; in the test filed under Homo sapiens it was 19.8%; in test [7] it was -27.5%; in test [8], -47.4%; in test [9], 5.56%.
As for `Cc1ccsc1[C@@H]1CCN(C(=O)CCC(=O)N2CCCCCC2)C[C@H]1O`, the Percent Effect in test [1] was -3.23%; in test [2] it was 6.94%; in [3] it was -7.07%; in [4], -3.16%; in the test on Trypanosoma cruzi it was 1.46%; in test [5], -1.32%. The Percent Effect in test [6] was 4.91%; in the test filed under Homo sapiens, -6.38%; in [7], 5.26%; in test [8], 10.3%; in [9], -2.41%.
Take `Cc1cnn(CC2CN(c3ncnc4ccccc34)CCO2)c1` (stereo unspecified): the Percent Effect in test [1] was -1.94%; in test [2], -7.59%; in [3] it was 1.23%; in test [4], 9.68%; in the test on Trypanosoma cruzi, 8.03%; in test [5] it was -1.14%. For the same compound, the Percent Effect is 1.39% in test [6]; 37.6% in the test listed under Homo sapiens; 1.48% in test [7]; 1.27% in test [8]; -3.24% in test [9].
Turning to `COc1ccc(CS(=O)(=O)CC(=O)NCC2CC2)cc1F`, the Percent Effect was -1.25% in [1]; 10.5% in [2]; 6.04% in test [3]; -2.71% in [4]; 1.66% in the test on Trypanosoma cruzi; 5.92% in [5]. Also, the Percent Effect was 15.6% in test [6]; 8.09% in the test listed under Homo sapiens; 6.38% in [7]; 18.2% in [8]; -4.08% in [9].
Take `CC(C)(C)c1cc(CN2CC[C@@H](NC(=O)c3cccnc3)[C@H](O)C2)n[nH]1`: the Percent Effect in test [1] is -3.5%; in test [2], 1.39%; in test [3], -10.7%; in test [4], 10.3%; with Trypanosoma cruzi it was 4.37%; in test [5] it was 17.7%. Further, the Percent Effect in test [6] was 6.49%; in the test listed under Homo sapiens, 15.6%; in test [7] it was 3.16%; in test [8], 12.8%; in test [9] it was -6.81%.

Source of the values: ChEMBL document CHEMBL3988442, “University of Dundee, Small-Polar-MMV Screening Library” (2021).
